{"source": "PubChem BioAssay (NCATS)", "note": "Inconclusive results are not listed. Unmarked numbers belong to inactive results. Active and inactive are the calls of the source. Calls come from the whole dose curve; as a rule, active = well fitted inhibition curve with a large enough effect; inconclusive = small, poorly fitted or top-dose-only effect; inactive = flat fitted curve, though single readings scatter. % is set by controls: 0 for no effect and ±100 for the full control effect; potency is the fitted concentration of half-maximal effect.", "data": [{"test_system": "KB-3-1", "experiment": "Cytotoxic Profiling of Annotated Libraries Using Quantitative High-Throughput Screening (AID 1296008); note: nearly all actives have a fitted effect of over 60% in size", "settings": "Five cell lines viability, CellTiter-Glo ATP luminescence, 48-72 h; max response: active compounds read low", "in_short": "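Compounds were pin-transferred onto cells and incubated 48 or 72 hr at 37 degree Celsius, 95% humidity. CellTiter-Glo was added, plates sat 10 min at room temperature, then ATP-coupled luminescence was imaged as the viability read-out.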", "units": {"max response": "%"}, "values": [{"smiles": "Oc1cccc(-c2c3nc(c(-c4cccc(O)c4)c4ccc([nH]4)c(-c4cccc(O)c4)c4nc(c(-c5cccc(O)c5)c5ccc2[nH]5)CC4)C=C3)c1", "Potency": "16.4 µM (active)"}, {"smiles": "CCC(C)C(=O)OC1C(C)C2(O)C(C=C(CO)CC3(O)C(=O)C(C)=CC32)C2C(C)(C)C12OC(=O)C(C)C", "note": "(centres undefined)", "max response": 7.48}, {"smiles": "CCC(C)(OC(C)=O)C(=O)O[C@H]1[C@H](OC(C)=O)[C@]2(CO)[C@H](O)[C@H](O)[C@]3(C)C(=CCC4[C@@]5(C)CC[C@H](O[C@@H]6O[C@H](C(=O)O)[C@@H](O)[C@H](O[C@@H]7OC[C@H](O)[C@H](O[C@@H]8OC[C@H](O)[C@H](O)[C@H]8O)[C@H]7O)[C@H]6O[C@@H]6O[C@H](CO)[C@@H](O)[C@H](O)[C@H]6O)C(C)(C)C5CC[C@]43C)[C@@H]2CC1(C)C", "note": "(some centres undefined)", "max response": -16.4}, {"smiles": "O=C(c1ccccc1)c1c(O)cc(O)cc1O[C@@H]1O[C@H](CO)[C@@H](O)[C@H](O)[C@H]1O", "max response": 2.63}, {"smiles": "CCOC(=O)c1csc(Nc2ccc(Cl)cc2)n1", "max response": -19}, {"smiles": "FC(F)(F)c1ccccc1-c1cc(C(F)(F)F)c2nc(C3=NOC4(CCCCC4)C3)[nH]c2c1", "max response": -18.9}, {"smiles": "Cc1ccc(-c2c(C(=O)CCl)n(CCCO)c3ncnc(N)c23)cc1", "max response": -3.1}, {"smiles": "CCn1c(=O)c(-c2ccc(-c3cncs3)cc2Cl)cc2cnc(Nc3ccc(N4CCN(C)CC4)cc3)nc21", "Potency": "10.3 µM (active)"}, {"smiles": "O=C(Nc1cccc(C(F)(F)F)c1)Nc1ccc(Br)cc1-c1nn[nH]n1", "max response": 7.51}]}]}
